Test results from PubChem BioAssay AID1285 (Columbia University Molecular Screening Center, 2008).
In all, about 190,000 compounds went through this assay and about 1,600 (0.84%) were called active.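 How the source made its calls: active means inhibition above a set limit, derived from the sample mean plus 3 SD (cut at about 45% in these data); inconclusive means one replicate passes the limit while the other fails; inactive means the rest.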 The list comes from a sample in which actives are over-represented; it also holds similar structures and randomly drawn compounds.

assay: APP 5'UTR translational reporter suppression – APP 5'UTR luciferase, SH-SY5Y cells, primary screen (AID 1285); conditions: SH-SY5Y APP 5'UTR-luciferase reporter, luminescence; at 2 µM; active compounds read high

inhibition, active:
Cc1ccc(/C=N/NC(=O)C2=NNC(c3ccccc3)(c3ccccc3)C2)c(O)c1 73%
COC(=O)/C=C\C(=O)Nc1cccc([N+](=O)[O-])c1 65%
CN(NC(=O)c1ccccc1F)c1nc(C(F)(F)F)nc2ccccc12 91%
CCOC(=O)c1cnc(-n2nc(C)cc2C)nc1NNc1cc(C)nc(-c2ccccc2)n1 72.1%
CCOc1cc(/C=C(/C#N)c2ccc(Cl)cc2)cc(Cl)c1OCC(=O)O 50.6%
CN(C)c1ccc(Nc2c3c4c(cccc4n(C)c2=O)C(=O)c2ccccc2-3)cc1 55.2%
Nc1nnc(SCC(=O)OCc2ccc(Cl)c(Cl)c2)s1 86.8%
CCNC(=O)CCc1nc(-c2ccc(C(C)(C)C)cc2)no1 51.8%
COc1ccc(C(CCNCc2ccccc2F)c2ccc(F)cc2)cc1 (stereo unspecified) 50.4%
Clc1cccc(CN2COc3c(cc(Cl)c4cccnc34)C2)c1 74.6%
N#C/C(C(=O)N1CCOCC1)=C1/SC(Cc2ccc(F)cc2)C(=O)N1c1ccccc1 (stereo unspecified) 56.6%
CC(C)N(C(=O)CSc1nc(COc2ccccc2)nc2ccccc12)C(C)C 48.3%
CCCOC(=O)c1[nH]c2c(c1C)C(=O)CC(c1cccs1)C2 (stereo unspecified) 92%
C[C@@H]1C[C@@H]2O[C@H]2/C=C\C=C\C(=O)Cc2c(Cl)c(O)cc(O)c2C(=O)O1 95%
CC(C)(C)c1ccc(Oc2ccc(N)cc2)cc1 84.4%
CC(=O)Nc1ccc(S(=O)(=O)N2CCN(C(=O)c3ccccc3F)CC2)cc1 94.3%
C=CCn1c(SCC(=O)NCc2ccccc2)nnc1-c1cc(Br)ccc1O 55.6%
CC(=O)Nc1ccc(Nc2c3ccccc3nc3ccccc23)cc1 92.3%
O=C1c2cccc3c([N+](=O)[O-])ccc(c23)C(=O)N1CC1CCCO1 (stereo unspecified) 53%
Cc1ccccc1OCCOc1ccc([N+](=O)[O-])cc1/C=N/n1cnnc1 45.2%

inhibition, inactive:
COC(=O)c1ccc(CSc2nnc(N)s2)o1 -10.2%
COC(=O)C1=C(C)NC(=O)CC1c1ccccc1OC (stereo unspecified) -15.8%
Cc1ccc(NC(=O)OCc2cncs2)cc1 -41.4%
CC(=O)Nc1ccc(NC(=O)COc2ncnc3ccccc23)cc1 0.3%
O=S1(=O)CCC(NC(=S)SCc2ccccc2Br)C1 (stereo unspecified) 0.3%
COc1cccc2c(N/N=C/c3ccco3)cc(C)nc12 -4.8%
COc1ccc(C2CC(=O)Nc3cc(C)c(C)cc32)c(OC)c1OC (stereo unspecified) -0.3%
CCn1c(CNC(=O)c2ccco2)nnc1SCC(=O)Nc1cccc(F)c1 -10%
COC(=O)CSc1nc(C2CC2)nc2ccccc12 -12.5%
Cc1nc([N+](=O)[O-])c(NCCCO)n1Cc1ccccc1 6.3%
O=C(Cc1cccs1)N/N=C/c1ccc(OCc2ccccc2)cc1 5.4%
COc1ccc(CC(=O)N/N=C(\C)c2ccccn2)cc1 23.4%
COc1cccc(CNCCc2c[nH]c3ccccc23)c1OCc1ccccc1F -3.5%
Nc1nonc1-c1nc2ccccc2n1Cc1ccc(F)cc1 -0.7%
CCn1c2ccccc2c2cc(CC(N)=O)ccc21 15%
COc1ccc(C(=O)C[n+]2ccc(N)c(C)c2C)cc1 6.8%
Cc1ccc(OCC(=O)N/N=C/c2ccncc2)cc1 0.8%
O=C(N/N=C/c1coc2ccccc2c1=O)c1cc2ccccc2o1 0.7%
COCCOC(=O)C1=C(C)NC(=O)CC1c1cc2c(cc1Br)OCO2 (stereo unspecified) 3.7%
Cc1cccc(N2C(=O)SC(SC(=Nc3ccccc3)Nc3ccccc3)C2=O)c1 (stereo unspecified) -14.2%
CC(C)(O)C#Cc1ncc(C(F)(F)F)cc1Cl -2.7%
CN1CCN(C(=O)CCc2nc(-c3ccc(Cl)cc3)no2)CC1 9.1%
CCCCCCCCCCOC(=O)C[N+](C)(C)CC1CCCCC1O (stereo unspecified) -4.7%
Cc1nc2ccc(C(=O)O)cc2[nH]1 4.6%
C/C(=C\c1ccccc1)C1NC(=O)c2c(sc3c2CCCC3)N1 (stereo unspecified) 14.6%
CCOC(=O)C1=C(C)Nc2nc3ccccc3n2C1c1cccs1 (stereo unspecified) 6.6%
CCOC(=O)c1ccccc1NS(=O)(=O)c1ccc(OC)cc1 -5.3%
O=C(CCC(=O)c1cccs1)NC1CCCCCC1 -18.6%
CCOc1ccc(CCNC(=O)C2=C(C)C(=O)OC23CCC(C)CC3)cc1OCC (stereo unspecified) -9.6%
O=C(CC1SC(=Nc2ccccc2F)N(CCN2CCOCC2)C1=O)Nc1ccc(F)cc1F (stereo unspecified) -19.1%
COc1ccccc1OCCOc1ccc(/C=N/n2cnnc2)cc1 8.5%
O=C(COC(=O)c1cnc(Cl)c(Cl)c1)NCc1ccco1 6.8%
Cc1[nH]c2ccccc2c1-c1ccc(Cl)nn1 5.5%
COc1cc(OC)cc(C(=O)OCC(=O)Nc2sccc2C(N)=O)c1 11.2%
COc1cccc2c1OCC(CN1CCN(C3CCCCC3)C(CCO)C1)=C2 (stereo unspecified) 10.6%
COc1ccc(NC(=O)c2nc(-n3nc(C)cc3C)ccc2Cl)cc1Cl 21.2%
O=C(CC(NC(=O)c1ccccc1)c1ccccc1)Nc1ccc(F)c(F)c1 (stereo unspecified) 24.2%
CCN(C(=O)CN1CCN(Cc2ccccc2)CC1)c1c(N)n(Cc2ccccc2)c(=O)[nH]c1=O -17.3%
COc1cc2c(cc1/C=C1/NC(=O)N(c3ccccc3)C1=O)OCO2 -15.4%
O=C(Nc1ccc(N2CCOCC2)cc1)c1ccc2c(c1)OCO2 -48.7%
O=C(CN1CCCCC1)Nc1ccccc1Cl 17.7%
CC(C)c1nc2ccc(C(=O)O)cc2[nH]1 -1.3%
CCOc1ccc(-n2c(O)c(/C=N/Nc3nnc(C)c(=O)[nH]3)c3ccccc3c2=O)cc1 -5.3%
COCCn1c(C)cc(C2=NNC(=Nc3ccc(F)cc3)SC2)c1C -82.3%
Cc1cc(C)c(S(=O)(=O)N2CCOCC2)cc1C 10.3%
COc1ccc(Cl)cc1NC(=O)NC(C)C(C)(C)C (stereo unspecified) -0.1%
O=C(COc1ccccc1F)NC1CC1 -9.1%
COc1cccc(/C=N\NC(=O)C2=NNC(=O)C2C)c1O (stereo unspecified) -73.4%
CC(=O)Nc1ccc(S(=O)(=O)N2CCSCC2)cc1 11.7%
Cc1ccc(NC(=O)c2ccn(C(=O)Nc3ccccc3)n2)c(C)c1 -34.7%
CC(=O)N1CC(C)c2scc(C)[n+]2-c2ccccc21 (stereo unspecified) -17.2%
COc1ccc(C(=O)Nc2ccc(F)cc2F)cc1 -131%
O=C(CSc1nc2ccc(Nc3nc(N4CCOCC4)nc(N4CCOCC4)n3)cc2s1)NCc1ccco1 -2.6%
CC1=NCCN1S(=O)(=O)c1cccc([N+](=O)[O-])c1 11.4%
COc1cccc(-c2nn(-c3ccccc3)cc2/C=C(\C#N)C(=O)NCCCn2ccnc2)c1 14.7%
Cc1ccc(CC2S/C(=C(/C#N)C(=O)N3CCOCC3)N(c3ccccc3)C2=O)cc1 (stereo unspecified) -2.7%
COc1ccc(OC(C)C(=O)NCCc2nc3ccccc3[nH]2)cc1 (stereo unspecified) -10.4%
COCc1c(C(=O)N/N=C/C2CC=CCC2)nnn1-c1nonc1N (stereo unspecified) 6.9%
Cc1c(/C=N/N2C(=O)C3C4C=CC(C4)C3C2=O)c2ccccc2n1C (stereo unspecified) 13.8%
CCC(C)(C)NC(=O)C1c2ccccc2Oc2ccccc21 -10.4%
C/C(=N\NC(=O)c1cccnc1)c1ccc(-n2ccnc2)cc1 -7.3%
COc1cccc(OCCOc2cccc(/C=N/n3cnnc3)c2)c1 -90.8%
NS(=O)(=O)c1ccc(NC(=O)COC(=O)c2ccc(Cl)nc2)cc1 -14.1%
COc1ccc(F)cc1S(=O)(=O)Nc1ccc2c(c1)OCO2 -19.9%
COc1cc(Cl)c(C)cc1NC(=O)COC(=O)c1cc(SC)ccc1Cl 6.6%
Cc1ccc(/C=N\n2c(-c3ccccc3)n[nH]c2=S)s1 -4%
Cc1cc(Oc2ccc(Cl)cc2)nc(SCC(=O)c2ccccc2)n1 -11.5%
Cc1ccc2[nH]c(C)c(CCNC(=O)NC3CCCCC3)c2c1 2.7%
Cc1ccc(C(=O)OC2CCCN(C)C2)cc1 (stereo unspecified) 5.1%
O=c1nc(N/N=C/c2ccco2)cn[nH]1 12.4%
Cc1ccccc1C1CC(c2cccs2)=NN1S(C)(=O)=O (stereo unspecified) 17.8%
O=[N+]([O-])c1cccc(Nc2c3ccccc3nc3ccccc23)c1 0.1%
Cc1nc(-c2ccc(Cl)cc2)sc1C(=O)CBr 5.2%
CC(Sc1nnnn1C)C(=O)NC(=O)NC1CCCCC1 (stereo unspecified) -31%
CCOc1ccc(NC(=O)COc2ccc(C(=O)NC3CCCc4ccccc43)cc2OC)cc1 (stereo unspecified) -14.3%
CCN(Cc1ccccc1)S(=O)(=O)c1cc(C(=O)O)ccc1OC -51.9%
O=C(NNc1ccccn1)c1ccc(Cl)nc1 9.8%
Cc1cc(N/N=C/c2ccccc2F)c2ccccc2n1 -7.2%
COc1cc(OC)cc(C(=O)N[C@H](C(=O)OCC(=O)NC(C)c2ccccc2)C(C)C)c1 (stereo partly specified) 14.5%
Clc1ccc(CN2CCN(/N=C/c3cccnc3)CC2)cc1 -6.8%
CCn1c(Cc2ccccc2)nnc1SCC(=O)Nc1ccccc1 -1.3%
